According to PubChem BioAssay AID1159580 (chemical genetic matrix, 2015):
Hit rate of the full screen: of about 5,500 compounds, about 2,000 (36%) were called active. Inconclusive results (about 18%) are left out. Rule as the data show it: active = normalized growth mostly below about 0.91 (no sharp cut-off); inconclusive = no clear call, values can overlap the other calls; inactive = mostly above about 0.92. Some of the results follow.

Assay: chemical genetic growth profiling, strain panel (AID 1159580);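 also: tested at 20 µM; growth read once vehicle control cultures reached saturation at 30 °C; 1 = growth at the plate median or of vehicle wells; lower values mean less growth of the strain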
Conditions: S. cerevisiae deletion strains, growth OD

Measured: normalized growth

OC(CNCc1ccc(Cl)cc1)CO/N=C\C1=C(Cl)c2cc(Cl)ccc2OC1 (stereo not given)
inactive: locus YAR019C, strain CDC15, hits give low values 0.962 | locus YBL105C, strain PKC1, hits give low values 0.981 | locus YBR135W, strain CKS1, hits give low values 0.981 | locus YBR136W, strain MEC1, hits give low values 0.957 | locus YBR160W, strain CDC28, hits give low values 0.988 | locus YDL017W, strain CDC7, hits give low values 0.986 | locus YDL028C, strain MPS1, hits give low values 0.975 | locus YDL101C, strain DUN1, hits give low values 0.987 | locus YDL108W, strain KIN28, hits give low values 0.967 | locus YDL132W, strain cdc53, hits give low values 0.979 | locus YDL214C, strain PRR2, hits give low values 0.925 | locus YDR052C, strain DBF4, hits give low values 0.989 | locus YDR054C, strain cdc34, hits give low values 0.98 | locus YDR226W, strain ADK1, hits give low values 0.97 | locus YDR477W, strain SNF1, hits give low values 0.974 | locus YER123W, strain YCK3, hits give low values 0.867 | locus YER133W, strain GLC7, hits give low values 0.933 | locus YFL009W, strain cdc4, hits give low values 0.976 | locus YFL029C, strain CAK1, hits give low values 0.963 | locus YFR003C, strain YPI1, hits give low values 0.981 | locus YFR019W, strain FAB1, hits give low values 0.921 | locus YFR028C, strain CDC14, hits give low values 0.96 | locus YGR040W, strain KSS1, hits give low values 0.97 | locus YGR052W, strain FMP48, hits give low values 1 | locus YGR092W, strain DBF2, hits give low values 0.928 | locus YHR030C, strain SLT2, hits give low values 0.871 | locus YHR079C, strain IRE1, hits give low values 0.931 | locus YHR082C, strain KSP1, hits give low values 0.966 | locus YHR205W, strain SCH9, hits give low values 0.949 | locus YIL147C, strain SLN1, hits give low values 0.969 | locus YJL095W, strain BCK1, hits give low values 0.915 | locus YJL128C, strain PBS2, hits give low values 0.933 | locus YJL157C, strain FAR1, hits give low values 0.971 | locus YJR016C, strain ILV3, hits give low values 0.991 | locus YJR066W, strain TOR1 (second series), hits give low values 1 | locus YJR066W, strain TOR1, hits give low values 0.944 | locus YKL048C, strain ELM1, hits give low values 0.931 | locus YKL067W, strain YNK1, hits give low values 0.937 | locus YKL101W, strain HSL1, hits give low values 0.923 | locus YKL193C, strain SDS22, hits give low values 0.981 | locus YKL203C, strain TOR2, hits give low values 0.983 | locus YLR113W, strain HOG1, hits give low values 0.87 | locus YLR133W, strain CKI1, hits give low values 0.96 | locus YLR403W, strain SFP1, hits give low values 0.996 | locus YML070W, strain DAK1, hits give low values 0.924 | locus YMR001C, strain CDC5, hits give low values 0.985 | locus YMR205C, strain PFK2 (second series), hits give low values 0.949 | locus YMR277W, strain FCP1, hits give low values 0.981 | locus YNL006W, strain LST8, hits give low values 0.99 | locus YNL020C, strain ARK1, hits give low values 0.963 | locus YNL161W, strain CBK1, hits give low values 0.983 | locus YNL183C, strain NPR1, hits give low values 0.932 | locus YNL207W, strain RIO2, hits give low values 0.97 | locus YNL222W, strain SSU72, hits give low values 0.979 | locus YNL307C, strain MCK1 (second series), hits give low values 0.934 | locus YOL078W, strain AVO1, hits give low values 0.984 | locus YOL136C, strain PFK27, hits give low values 0.921 | locus YOR061W, strain CKA2, hits give low values 0.969 | locus YOR119C, strain RIO1, hits give low values 0.957 | locus YOR231W, strain MKK1, hits give low values 0.918 | locus YOR329C, strain SCD5, hits give low values 0.977 | locus YPL031C, strain PHO85, hits give low values 0.975 | locus YPL153C, strain RAD53, hits give low values 0.984 | locus YPL204W, strain HRR25, hits give low values 0.994 | locus YPL209C, strain IPL1, hits give low values 0.981 | locus YPL256C, strain CLN2, hits give low values 0.864 | locus YPR025C, strain CCL1, hits give low values 0.981 | locus YPR106W, strain ISR1, hits give low values 0.963 | locus YPR111W, strain DBF20, hits give low values 0.962 | strain NNK1, hits give low values 0.959 | strain TSCII, hits give low values 0.979

CC1(C)CCC2=C(O1)c1ccccc1C(=O)C2=O
inactive: locus YAL040C, strain CLN3, hits give low values 1.02 | locus YER002W, strain NOP16, hits give low values 1 | locus YGR078C, strain PAC10, hits give low values 0.977 | locus YMR263W, strain SAP30, hits give low values 0.956 | locus YNL175C, strain NOP13, hits give low values 0.973 | locus YNL197C, strain WHI3, hits give low values 0.926 | locus YNL224C, strain SQS1, hits give low values 1 | locus YOR083W, strain WHI5 (second series), hits give low values 0.938
active: locus YAL013W, strain DEP1, hits give low values 0.879 | locus YCL061C, strain MRC1 (second series), hits give low values 0.876 | locus YDR150W, strain NUM1, hits give low values 0.857 | locus YDR363W, strain ESC2, hits give low values 0.706 | locus YPL055C, strain LGE1, hits give low values 0.769 | locus YPL241C, strain CIN2, hits give low values 0.861
